Data reported in PubChem BioAssay (NCI).
About 79,000 compounds went through this panel and 15% of them were active in at least one assay; those are over-represented in the sample as a whole. Unmarked numbers belong to inactive results. The source made the active and inactive calls. Rule as the data show it: active = growth inhibition above about 70%; inactive = the rest.

Columns and labels:
[1] = NCI Yeast Anticancer Drug Screen. Data for the rad50 strain (AID 155);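 also: 0% = growth of vehicle-only cultures of the same strain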; details: S. cerevisiae rad50 strain growth inhibition, active compounds read high
How it was run: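 Compounds were tested on a yeast strain with an engineered DNA damage repair alteration; the reported value is growth inhibition normalised to vehicle treatment.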

[2] = NCI Yeast Anticancer Drug Screen. Data for the mec2-1 strain (AID 157); details: S. cerevisiae mec2-1 strain, active compounds read high
How it was run: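 Using mec2-1 yeast: add compound, measure growth, express inhibition versus vehicle-treated cultures.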

[3] = NCI Yeast Anticancer Drug Screen. Data for the sgs1 mgt1 strain (AID 161);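 also: 0% = growth of cultures given vehicle only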; details: S. cerevisiae sgs1 mgt1 strain, active compounds read high
How it was run: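 Yeast cells carrying a defined DNA-repair defect were exposed to test compounds. Growth inhibition was measured relative to vehicle-treated controls.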

[4] = NCI Yeast Anticancer Drug Screen. Data for the cln2 rad14 strain (AID 165);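 also: 0% = growth equal to vehicle treated cultures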; details: S. cerevisiae cln2 rad14 strain, active compounds read high
How it was run: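 Yeast strain cln2 rad14, bearing defects in cell cycle control and DNA repair, serves as the test system; values reflect growth inhibition compared with vehicle.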

[5] = NCI Yeast Anticancer Drug Screen. Data for the bub3 strain (AID 167); details: S. cerevisiae bub3 mutant strain, active compounds read high
How it was run: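 Growth of a checkpoint-deficient yeast mutant is measured after compound exposure. Values represent inhibition relative to vehicle.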

[6] = NCI Yeast Anticancer Drug Screen. Data for the mlh1 rad18 strain (AID 175); details: S. cerevisiae mlh1 rad18 strain growth inhibition, active compounds read high
How it was run: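 Steps: expose repair-defective yeast to compound; measure growth; express inhibition against vehicle-treated controls.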

[7] = at 5.0 µM (retest, dose inferred, filed as 0.5)
[8] = at 50.0 µM (retest, dose inferred, filed as 5.0)

| SMILES | growth inhibition [1, 7] | growth inhibition [1, 8] | growth inhibition ([1]; at 50.0 µM) | growth inhibition [2, 7] | growth inhibition [2, 8] | growth inhibition ([2]; at 50.0 µM) | growth inhibition [3, 7] | growth inhibition [3, 8] | growth inhibition ([3]; at 50.0 µM) | growth inhibition [4, 7] | growth inhibition [4, 8] | growth inhibition ([4]; at 50.0 µM) | growth inhibition [5, 7] | growth inhibition [5, 8] | growth inhibition ([5]; at 50.0 µM) | growth inhibition [6, 7] | growth inhibition [6, 8] | growth inhibition ([6]; at 50.0 µM) |
| --- | --- | --- | --- | --- | --- | --- | --- | --- | --- | --- | --- | --- | --- | --- | --- | --- | --- | --- |
| O=C1N[C@H]2[C@H](O)[C@H](O)[C@@H](O)[C@H](O)[C@@H]2c2cc3c(c(O)c21)OCO3 | 12% | 70% (active) | 69% | 19% | 70% (active) | 65.8% | 17% | 58% | 67.2% | 32% | 66% | 69% | 19% | 60% | 68.7% | 26% | 84% (active) | 58.2% |
| CC(=O)[C-](Cl)C(C)=O.CC(=O)[C-](Cl)C(C)=O.CC(=O)[C-](Cl)C(C)=O.[Ru+3] | 16% | 98% (active) | 34.6% | 15% | 99% (active) | 84.8% (active) | 16% | 99% (active) | 53.8% | 8% | 99% (active) | -1.7% | -1% | 99% (active) | -17.4% | 6% | 99% (active) | 76.8% (active) |
| CCCCCCCCCCCCCCCCOC[C@@H](COC(c1ccccc1)(c1ccccc1)c1ccccc1)O[P+](=S)OC (stereo partly specified) | 31% | 67% | 62.4% | 20% | 39% | 85.8% (active) | 18% | 55% | 86.5% (active) | 36% | 29% | 77.6% (active) | 43% | 58% | 82.4% (active) | 22% | 32% | 91.1% (active) |
| COc1ccc2c(ccc3oc([N+](=O)[O-])cc32)c1 | 93% (active) | 95% (active) | 85.9% (active) | 96% (active) | 97% (active) | 91% (active) | 93% (active) | 94% (active) | 79.8% (active) | 97% (active) | 96% (active) | 85.2% (active) | 87% (active) | 91% (active) | 68% | – | – | – |
| [Cl][Hg][c]1ccc2ccccc2c1 | 99% (active) | 98% (active) | 85.8% (active) | 100% (active) | 97% (active) | 89.5% (active) | 100% (active) | 98% (active) | 90.9% (active) | 100% (active) | 97% (active) | 89.3% (active) | 99% (active) | 97% (active) | 88.1% (active) | 100% (active) | 97% (active) | – |
| [C-]#[O+].[C-]#[O+].[Mo].c1ccc([PH+](CC[PH+](c2ccccc2)c2ccccc2)c2ccccc2)cc1.c1ccc([PH+](CC[PH+](c2ccccc2)c2ccccc2)c2ccccc2)cc1 | 0% | 65% | 2% | 2% | 52% | 59.3% | -1% | 41% | 1.3% | -2% | 71% (active) | 2.55% | 0% | 76% (active) | -1.85% | 4% | 80% (active) | -0.8% |
| Cc1cc(N(CCCl)CCCl)ccc1C=Nc1ccc(-c2csc(Cc3ccccc3)n2)c(Cl)c1 | 5% | 89% (active) | 92.7% (active) | -7% | 96% (active) | 94.5% (active) | 2% | 97% (active) | 94.2% (active) | -18% | 91% (active) | 91.1% (active) | 6% | 94% (active) | 89.2% (active) | -17% | 94% (active) | 93.7% (active) |
| CC(Br)C(=O)C(CCN(C)C)(c1ccccc1)c1ccc(Br)s1 (stereo unspecified) | -9% | 13% | 4% | -9% | -6% | 0.55% | -25% | 10% | 0.8% | -12% | 2% | 80.6% (active) | -11% | -5% | 16.1% | -6% | 14% | 11.9% |
| O=[N+]([O-])C=C([SH2+])[SH2+].O=[N+]([O-])C=C([SH2+])[SH2+].[Ni+2].c1ccc(C[P+](c2ccccc2)(c2ccccc2)c2ccccc2)cc1 | 3% | 44% | 93.5% (active) | 7% | 72% (active) | 97.7% (active) | 5% | 52% | 96.7% (active) | -7% | 19% | 87.8% (active) | -1% | 47% | 96.2% (active) | 26% | 83% (active) | 93.3% (active) |
| CC1(C(=O)O)CCCC2(C)c3cc(O)ccc3CCC12 (stereo unspecified) | 2% | 83% (active) | 18.4% | 2% | 86% (active) | 13% | 2% | 88% (active) | 46.4% | -3% | 89% (active) | 52.4% | 5% | 87% (active) | 41.9% | – | – | – |
| [C-]#[O+].[C-]#[O+].[C-]#[O+].[C-]#[O+].[C-]#[O+].[Mo+2].[Mo+4].[c-]1[c-][c-][cH-][c-]1.[c-]1[c-][c-][cH-][c-]1.c1ccc([PH+](CC[PH+](c2ccccc2)c2ccccc2)c2ccccc2)cc1 | 82% (active) | 98% (active) | 90.5% (active) | 73% (active) | 99% (active) | 93% (active) | 91% (active) | 98% (active) | 92.3% (active) | 60% | 98% (active) | 92% (active) | 84% (active) | 98% (active) | 92.3% (active) | – | – | – |
| [Cl][Hg][c]1ccco1 | 99% (active) | 99% (active) | 99.5% (active) | 100% (active) | 99% (active) | 99.5% (active) | 100% (active) | 100% (active) | 99.7% (active) | 99% (active) | 99% (active) | 99% (active) | 100% (active) | 100% (active) | 99.4% (active) | 99% (active) | 99% (active) | 99.2% (active) |
| COc1ccccc1/C=C/[N+](=O)[O-] | 90% (active) | 98% (active) | 99.6% (active) | 65% | 99% (active) | 99.7% (active) | 87% (active) | 99% (active) | 99.2% (active) | 62% | 99% (active) | 99.3% (active) | 74% (active) | 98% (active) | 99.2% (active) | 96% (active) | 99% (active) | 99% (active) |
| O=C(O)C(O)(c1ccc(-c2ccccc2)cc1)c1ccc(-c2ccccc2)cc1 | 16% | 91% (active) | 96.4% (active) | 13% | 93% (active) | 97% (active) | 0% | 95% (active) | 96.2% (active) | 5% | 93% (active) | 95% (active) | -12% | 93% (active) | 96.9% (active) | 1% | 96% (active) | 96.8% (active) |
| CN=C(N)N/N=C(\C)c1ccc2sc3ccc(/C(C)=N/NC(N)=NC)cc3c2c1 | 49% | 55% | 74.7% (active) | -4% | -2% | 24.5% | 23% | 14% | 13% | 17% | 7% | 20.8% | 24% | 20% | -8.5% | – | – | – |
| CC(C)C12C=C3CCC4C(C)(C(=O)O)CCCC4(C)C3(CC1)OO2 (stereo unspecified) | 13% | 90% (active) | 93.7% (active) | -1% | 95% (active) | 95% (active) | 7% | 90% (active) | 97.6% (active) | -6% | 94% (active) | 86.4% (active) | -8% | 91% (active) | 96.4% (active) | – | – | – |
| C1=CC2CCC[N-]C2N1.C1=CC2CCC[N-]C2N1.[I][Pt+2][I] (stereo unspecified) | 4% | 99% (active) | 99% (active) | 9% | 99% (active) | 99.5% (active) | 10% | 99% (active) | 34.5% | 21% | 99% (active) | 98.2% (active) | 6% | 99% (active) | 99% (active) | 23% | 99% (active) | 98.8% (active) |
| O=C1C=CC(=O)C(Br)C1Br (stereo unspecified) | -20% | 34% | 26.1% | -8% | 57% | 35.3% | -7% | 66% | 46.3% | 2% | 10% | 19.1% | -1% | 52% | 71.2% (active) | 35% | 57% | 66.2% |
| COC1CC2C=C(C)/C=C/C=C/C(=O)NC(c3ccccc3)C/C=C/CCC(O)CC(=O)C2=C1O (stereo unspecified) | 97% (active) | 99% (active) | 91.5% (active) | 98% (active) | 99% (active) | 92.8% (active) | 99% (active) | 99% (active) | 92.5% (active) | 98% (active) | 99% (active) | 91.3% (active) | 99% (active) | 99% (active) | 88.7% (active) | 98% (active) | 99% (active) | 91.7% (active) |
